Screen size: about 320,000 compounds; about 2,100 (0.66%) were called active. Roughly 53% stayed inconclusive and do not appear here. The sample holds actives, similar compounds and a random draw of the others, so the mix is not that of the screen. Calls follow the shape of the dose curve; as a rule, active = well fitted inhibition curve with a large enough effect in the signal ratio, with a control signal flat (not every such curve was filed as active); inconclusive = small, poorly fitted or top-dose-only effect, or effect the other way, or a change in a side signal; inactive = flat fitted curve, though single readings scatter; the % refers to the signal ratio.
assay: qHTS Assay for Lipid Storage Modulators in Drosophila S3 Cells; conditions: BODIPY lipid droplet fluorescence, 18-24 h, cells fed with added oleic acid; cell number change: measured here: cell count max response; series mostly up to 46.1 µM; lipid storage change, negative = inhibition: at the top concentration;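 as to cell number change: cells counted by Cell Tracker Red CMTPX staining in the red channel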; as to lipid storage change, negative = inhibition: % is scaled to controls: 0 for no effect and ±100 for the full control effect
Method in brief: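 Laser-scanning cytometry quantifies lipid droplet accumulation (500–530 nm total intensity; droplet/cell object ratio) in oleic acid-fed (400 uM added) Drosophila S3 cells treated with a concentration series. 20 uM Triacsin C defined 100% inhibition.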
Potency is read from the fitted curve at half-maximal effect.

With CCOC(=O)Cc1csc(N/N=C/c2ccc(C(F)(F)F)cc2)n1 as the compound, how does the “lipid storage change, negative = inhibition” value read?
The value was -8.86% (inactive).

And the cell number change?
The cell number change was -3.51%.

Which results are given for NC(=O)c1ccc(Oc2ccc(Cl)cc2)c([N+](=O)[O-])c1?
lipid storage change, negative = inhibition: -2.44% (inactive); cell number change: 18.1%

With CN1CCC(NC(=O)Nc2ccc(Br)cc2)CC1 as the compound, how does the “lipid storage change, negative = inhibition” value read?
The value was -16.8% (inactive).

What about the cell number change of the same compound?
The cell number change was -12.5%.

Which “outcome” value does the source give for COc1ccc(Br)cc1CNC(=O)CCC(=O)n1nc(C)c2ccccc21 here?
Its value is “inactive”.

And the cell number change?
The cell number change was -11.3%.

Which results are given for CCOc1ccccc1N(CC(=O)NCc1ccco1)C(=O)CCC(=O)Nc1nccs1?
Potency: 2590 nM (active); cell number change: -1.71%

Which “lipid storage change, negative = inhibition” value does the source give for COc1ccc(N2CCn3c2nc2c3c(=O)n(CCN3CCOCC3)c(=O)n2C)cc1 here?
Its value is 22.2% (inactive).

What about the cell number change of the same compound?
Its cell number change is -1.98%.

For COc1ccc(NC(=O)c2ccc(NCCCN3CCOCC3)c([N+](=O)[O-])c2)cc1, which “lipid storage change, negative = inhibition” value is on record?
Its value is 9.93% (inactive).

What about the cell number change of the same compound?
The cell number change was 0.55%.

For COC(=O)C1=C(C)N(Cc2ccccc2)C(=NCc2ccccc2)N[C@H]1c1cccc(F)c1, which “lipid storage change, negative = inhibition” value is on record?
Its value is -22.4% (inactive).

And the cell number change?
Its cell number change is -6.29%.

What does the source list for O=C(NNC(=O)c1cccc(S(=O)(=O)N2CCN(c3ccccc3)CC2)c1)c1ccc(Cl)cc1?
lipid storage change, negative = inhibition: 2.76% (inactive); cell number change: -1.16%

With O=C(O)CCC(=O)Nc1ccc(/C=C/C(=O)C2CC2)cc1 as the compound, how does the “lipid storage change, negative = inhibition” value read?
Its value is 4.47% (inactive).

And the cell number change?
Its cell number change is 0.554%.

For O=C(Cn1cnc2ccccc2c1=O)NCCC(=O)Nc1ccccc1C(F)(F)F, which Potency is on record?
The Potency was 65.1 nM (active).

What about the cell number change of the same compound?
Its cell number change is -3.75%.

Which results are given for O=C(NC1CCCc2ccccc21)c1ccccc1 (configuration not stated)?
lipid storage change, negative = inhibition: 21.6% (inactive); cell number change: 96.9%

For CN1CCN(C(c2cccnc2)c2ccc3cccnc3c2O)CC1 (configuration not stated), which “outcome” value is on record?
Its value is “inactive”.

And the cell number change?
The cell number change was 8.11%.

Which results are given for COc1ccc(NC(=O)CC(NCCc2ccccc2)C(=O)O)c(OC)c1 (configuration not stated)?
outcome: inactive; cell number change: 2.02%

With CCOC(=O)[C@H]1[C@H]2COc3ccc(OC)cc3[C@@H]2N2C(=O)c3cc(F)c(F)cc3NC(=O)[C@@]12C as the compound, how does the “lipid storage change, negative = inhibition” value read?
Its value is 11.9% (inactive).

What about the cell number change of the same compound?
Its cell number change is 10.2%.

Which results are given for CC(=O)c1cc(-c2ccccc2)n(CC(=O)NC2CCCC2)c1C?
outcome: inactive; cell number change: -1.74%

With Cc1ccc(SCc2nc3ccccc3n2CC(=O)Nc2c(C)cccc2C)cc1 as the compound, how does the “lipid storage change, negative = inhibition” value read?
The value was -6.68% (inactive).

And the cell number change?
The cell number change was 5.98%.

Which results are given for COc1ccccc1N(CC(=O)NCCc1ccccc1)C(=O)CCC(=O)Nc1nccs1?
Potency: 2060 nM (active); cell number change: -5.22%

Which “lipid storage change, negative = inhibition” value does the source give for Cc1ccccc1NC(=O)c1ccccn1 here?
Its value is 2.23% (inactive).

With CC(C)(C)c1ccc(/C=N/NC(=O)c2ccccn2)cc1 as the compound, how does the “outcome” value read?
Its value is “inactive”.

What about the cell number change of the same compound?
Its cell number change is 6.33%.

For COc1ccc2c(c1)c(C(=O)N/N=C/c1ccc(Br)cc1)c(C)n2C, which “lipid storage change, negative = inhibition” value is on record?
The value was 23% (inactive).

What about the cell number change of the same compound?
Its cell number change is 12%.

Which results are given for CN(CC(=O)Nc1ccc(F)cc1)C(=O)c1ccc(N2C(=O)CCC2=O)cc1?
lipid storage change, negative = inhibition: 14.9% (inactive); cell number change: 5.41%

Which results are given for COc1ccc(C(=O)N2CCN(c3ccccc3)CC2)cc1S(=O)(=O)N1CCOCC1?
Potency: 3260 nM (active); cell number change: 0.901%

With COc1ccccc1N(CC(=O)NCc1ccc(F)cc1)C(=O)CCC(=O)Nc1nccs1 as the compound, how does the “outcome” value read?
The value was “inactive”.

What about the cell number change of the same compound?
Its cell number change is -10.4%.

Reference: PubChem BioAssay AID2685 (National Center for Advancing Translational Sciences (NCATS), 2010)
